Source: PubChem BioAssay (EPA / NIEHS)
Calls of active or inactive are those of the source. The calls were made as follows: active = hit-call score of the fitted dose curve at least 0.9, where 1 is the maximum; inactive = score below 0.9.

How the values were obtained:
Conditions in all cases: mRNA level, 48 h; actives raise or lower the signal
CYP3A5 (gene 1577) = experiment: LTEA_HepaRG_CYP3A5: Life Technologies and Expression Analysis (LTEA) Assay for CYP3A5 using HepaRG (AID 2283493)
Summary of the method: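 Differentiated HepaRG cells in serum-free induction medium were dosed 48 h with test chemicals (8-point half-log series, top 100 uM, 0.5% DMSO, duplicate). CYP3A5 mRNA measured by qRT-PCR, normalized to ACTB, GAPDH, POLR2A; bidirectional fit versus DMSO.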

[1] = read-out: Fatty Acid-Binding Protein 1 (FABP1), FABP1 (gene 2168); experiment: LTEA_HepaRG_FABP1: Life Technologies and Expression Analysis (LTEA) Assay for Fatty Acid-Binding Protein 1 (FABP1) using HepaRG (AID 2283494)
Summary of the method: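 Differentiated human HepaRG cells exposed 48 h in serum-free induction medium to eight half-log concentrations up to 100 uM (0.5% DMSO), duplicate. FABP1 mRNA by qRT-PCR, normalised to ACTB, GAPDH, POLR2A; bidirectional fitting against DMSO.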

[2] = read-out: Cytochrome P450 4A22 (Homo sapiens) (UniProt Q5TCH4); experiment: LTEA_HepaRG_CYP4A22: Life Technologies and Expression Analysis (LTEA) Assay for Cytochrome P450 4A22 (CYP4A22) using HepaRG (AID 2283495)
Summary of the method: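 Cryopreserved HepaRG cells, plated and cultured 48 h, then switched to serum-free induction medium and treated 48 h (duplicates, up to 100 uM, half-log steps, 0.5% DMSO). Expression change of CYP4A22 was fitted bidirectionally against vehicle.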

[3] = read-out: Cytochrome P450 7A1 (Homo sapiens) (UniProt P22680); experiment: LTEA_HepaRG_CYP7A1: Life Technologies and Expression Analysis (LTEA) Assay for Cytochrome P450 7A1 (CYP7A1) using HepaRG (AID 2283496)
Summary of the method: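 Gene expression endpoint in human HepaRG liver cells treated for 48 h with test chemicals (up to 100 uM, 0.5% DMSO). Values come from bidirectional concentration-response fitting versus DMSO.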

[4] = read-out: Glutathione S-Transferase (GSTA2), GSTA2 (gene 2939); experiment: LTEA_HepaRG_GSTA2: Life Technologies and Expression Analysis (LTEA) Assay for Glutathione S-Transferase (GSTA2) using HepaRG (AID 2283497)
Summary of the method: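 Differentiated human HepaRG cells were exposed in duplicate for 48 h in serum-free induction medium, 8 points from 100 uM top in half-log steps, 0.5% DMSO. GSTA2 mRNA was measured by TaqMan qRT-PCR, normalized to ACTB, GAPDH and POLR2A; bidirectional fit versus DMSO.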

[5] = read-out: Glutamate-cysteine ligase catalytic (GCLC), GCLC (gene 2729); experiment: LTEA_HepaRG_GCLC: Life Technologies and Expression Analysis (LTEA) Assay for Glutamate-cysteine ligase catalytic (GCLC) using HepaRG (AID 2283498)
Summary of the method: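 Differentiated HepaRG cells exposed 48 h in serum-free induction medium, eight-point half-log series topping at 100 uM in 0.5% DMSO, duplicates. GCLC mRNA by qRT-PCR normalized to ACTB, GAPDH and POLR2A, fitted bidirectionally versus DMSO.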

[6] = read-out: growth arrest and DNA damage 45 (GADD45G), GADD45G (gene 10912); experiment: LTEA_HepaRG_GADD45G: Life Technologies and Expression Analysis (LTEA) Assay for growth arrest and DNA damage 45 (GADD45G) using HepaRG (AID 2283499)
Summary of the method: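 Human hepatic HepaRG line treated 48 h with chemicals (eight concentrations, half-log steps from 100 uM); transcript induction or repression of GADD45G scored by qRT-PCR versus DMSO vehicle.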

[7] = read-out: Glutamate-cysteine ligase regulatory (GCLM), GCLM (gene 2730); experiment: LTEA_HepaRG_GCLM: Life Technologies and Expression Analysis (LTEA) Assay for Glutamate-cysteine ligase regulatory (GCLM) using HepaRG (AID 2283500)
Summary of the method: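 Differentiated human HepaRG cells exposed 48 h in serum-free induction medium to 8-point half-log concentrations (top 100 uM, 0.5% DMSO), in duplicate. GCLM mRNA quantified by qRT-PCR, normalized to ACTB, GAPDH, POLR2A; bidirectional fitting versus DMSO.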

[8] = read-out: Glutathione S-transferase M3 (GSTM3), GSTM3 (gene 2947); experiment: LTEA_HepaRG_GSTM3: Life Technologies and Expression Analysis (LTEA) Assay for Glutathione S-transferase M3 (GSTM3) using HepaRG (AID 2283501)
Summary of the method: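 Changes in GSTM3 expression, an oxidative-stress marker, were scored by bidirectional curve fitting against 0.5% DMSO vehicle. Human HepaRG cultures received chemicals for 48 h in duplicate, highest concentration 100 uM with half-log dilutions.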

[9] = read-out: Heat shock 70 kDa protein 1 (HSPA1A), gene 3303; experiment: LTEA_HepaRG_HSPA1A: Life Technologies and Expression Analysis (LTEA) Assay for Heat shock 70 kDa protein 1 (HSPA1A) using HepaRG (AID 2283502)
Summary of the method: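 Differentiated human HepaRG cells in serum-free induction medium were exposed in duplicate for 48 h to eight concentrations (top 100 uM, half-log steps, 0.5% DMSO). HSPA1A mRNA was quantified by qRT-PCR, normalized to ACTB, GAPDH and POLR2A, and fitted bidirectionally against DMSO.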

[10] = read-out: Hypoxia-inducible factor 1-alpha (Homo sapiens) (UniProt Q16665); experiment: LTEA_HepaRG_HIF1A: Life Technologies and Expression Analysis (LTEA) Assay for Hypoxia-inducible factor 1 (HIF1A) Trancription factor using HepaRG (AID 2283503);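 also: HIF1A transcript by TaqMan qRT-PCR normalized to ACTB GAPDH and POLR2A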
Summary of the method: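 HepaRG, 48 h exposure, 8-pt half-log series from 100 uM, 0.5% DMSO vehicle, duplicates. Readout: HIF1A transcript by qRT-PCR (Fluidigm array), housekeeping-normalised. Bidirectional curve fit vs DMSO baseline.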

[11] = read-out: 3-Hydroxy-3-Methylglutaryl-CoA Synthase 2 (HMGCS2), HMGCS2 (gene 3158); experiment: LTEA_HepaRG_HMGCS2: Life Technologies and Expression Analysis (LTEA) Assay for 3-Hydroxy-3-Methylglutaryl-CoA Synthase 2 (HMGCS2) using HepaRG (AID 2283504)
Summary of the method: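 Expression of HMGCS2 in human HepaRG liver cells is measured by qRT-PCR 48 h after dosing (highest 100 uM, half-log series, 0.5% DMSO). Values come from bidirectional concentration-response fitting with DMSO as baseline.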

HGF (gene 3082) = experiment: LTEA_HepaRG_HGF: Life Technologies and Expression Analysis (LTEA) Assay for Hepatocyte Growth Facto (HGF) using HepaRG (AID 2283505)
Summary of the method: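 Gain or loss of HGF mRNA in human HepaRG liver cells after 48 h chemical exposure; eight concentrations up to 100 uM with 0.5% DMSO vehicle, quantified by TaqMan qRT-PCR.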

[12] = read-out: Insulin Like Growth Factor 1 (IGF1), IGF1 (gene 3479); experiment: LTEA_HepaRG_IGF1: Life Technologies and Expression Analysis (LTEA) Assay for Insulin Like Growth Factor 1 (IGF1) using HepaRG (AID 2283506)
Summary of the method: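 Differentiated human HepaRG cells were dosed for 48 h in serum-free induction medium with 0.5% DMSO, eight half-log concentrations up to 100 uM, in duplicate. IGF1 mRNA was quantified by qRT-PCR normalized to ACTB, GAPDH, POLR2A; bidirectional fitting versus DMSO.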

[13] = read-out: Intercellular Adhesion Molecule 1 (ICAM1), ICAM1 (gene 3383); experiment: LTEA_HepaRG_ICAM1: Life Technologies and Expression Analysis (LTEA) Assay for Intercellular Adhesion Molecule 1 (ICAM1) using HepaRG (AID 2283507)
Summary of the method: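 Gain or loss of transcript in HepaRG hepatic cells is quantified by qRT-PCR after 48 h chemical exposure (up to 100 uM, half-log steps), with DMSO as baseline.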

[14] = read-out: Insulin-like growth factor-binding protein 1 (IGFBP1), IGFBP1 (gene 3484); experiment: LTEA_HepaRG_IGFBP1: Life Technologies and Expression Analysis (LTEA) Assay for Insulin-like growth factor-binding protein 1 (IGFBP1) using HepaRG (AID 2283508)
Summary of the method: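 mRNA induction or loss was quantified by qRT-PCR after 48 h chemical exposure of human HepaRG cells, with 0.5% DMSO as vehicle and baseline. Concentration-response over eight points up to 100 uM.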

[15] = read-out: Interleukin 6 (IL6), IL6 (gene 3569); experiment: LTEA_HepaRG_IL6: Life Technologies and Expression Analysis (LTEA) Assay for Interleukin 6 (IL6) using HepaRG (AID 2283509)
Summary of the method: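 HepaRG cells exposed in duplicate for 48 h to eight half-log concentrations, top 100 uM, in 0.5% DMSO serum-free induction medium. mRNA measured by qRT-PCR, normalized to ACTB, GAPDH and POLR2A. Bidirectional fit versus DMSO.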

[16] = read-out: Interleukin 6 Receptor (IL6R), IL6R (gene 3570); experiment: LTEA_HepaRG_IL6R: Life Technologies and Expression Analysis (LTEA) Assay for Interleukin 6 Receptor (IL6R) using HepaRG (AID 2283510);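 as to AC50: TaqMan qRT-PCR signal normalized to ACTB GAPDH and POLR2A housekeeping genes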
Summary of the method: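 Differentiated human HepaRG cells, plated 48 h then switched to serum-free induction medium, were dosed in duplicate for 48 h at eight half-log concentrations up to 100 uM in 0.5% DMSO. IL6R mRNA quantified by qRT-PCR, normalized to ACTB/GAPDH/POLR2A; bidirectional fit versus DMSO.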

[17] = read-out: Potassium channel subfamily K member 1 (KCNK1), KCNK1 (gene 3775); experiment: LTEA_HepaRG_KCNK1: Life Technologies and Expression Analysis (LTEA) Assay for Potassium channel subfamily K member 1 (KCNK1) using HepaRG (AID 2283511)
Summary of the method: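 Differentiated HepaRG cells, 48 h exposure in serum-free induction medium with 0.5% DMSO; 8 concentrations, half-log from 100 uM, duplicate. KCNK1 mRNA by qRT-PCR, normalized to ACTB, GAPDH, POLR2A; bidirectional fit vs DMSO.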

[18] = read-out: Keratin 19 (KRT19), KRT19 (gene 3880); experiment: LTEA_HepaRG_KRT19: Life Technologies and Expression Analysis (LTEA) Assay for Keratin 19 (KRT19) using HepaRG (AID 2283512)
Summary of the method: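 Gene-expression endpoint in the human liver line HepaRG after 48 h exposure to up to 100 uM test chemical with 0.5% DMSO vehicle; KRT19 mRNA by qRT-PCR, analyzed bidirectionally versus DMSO.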

Measured: AC50

Sequence of Hypoxia-inducible factor 1-alpha (Homo sapiens) (Q16665 whole entry, looked up): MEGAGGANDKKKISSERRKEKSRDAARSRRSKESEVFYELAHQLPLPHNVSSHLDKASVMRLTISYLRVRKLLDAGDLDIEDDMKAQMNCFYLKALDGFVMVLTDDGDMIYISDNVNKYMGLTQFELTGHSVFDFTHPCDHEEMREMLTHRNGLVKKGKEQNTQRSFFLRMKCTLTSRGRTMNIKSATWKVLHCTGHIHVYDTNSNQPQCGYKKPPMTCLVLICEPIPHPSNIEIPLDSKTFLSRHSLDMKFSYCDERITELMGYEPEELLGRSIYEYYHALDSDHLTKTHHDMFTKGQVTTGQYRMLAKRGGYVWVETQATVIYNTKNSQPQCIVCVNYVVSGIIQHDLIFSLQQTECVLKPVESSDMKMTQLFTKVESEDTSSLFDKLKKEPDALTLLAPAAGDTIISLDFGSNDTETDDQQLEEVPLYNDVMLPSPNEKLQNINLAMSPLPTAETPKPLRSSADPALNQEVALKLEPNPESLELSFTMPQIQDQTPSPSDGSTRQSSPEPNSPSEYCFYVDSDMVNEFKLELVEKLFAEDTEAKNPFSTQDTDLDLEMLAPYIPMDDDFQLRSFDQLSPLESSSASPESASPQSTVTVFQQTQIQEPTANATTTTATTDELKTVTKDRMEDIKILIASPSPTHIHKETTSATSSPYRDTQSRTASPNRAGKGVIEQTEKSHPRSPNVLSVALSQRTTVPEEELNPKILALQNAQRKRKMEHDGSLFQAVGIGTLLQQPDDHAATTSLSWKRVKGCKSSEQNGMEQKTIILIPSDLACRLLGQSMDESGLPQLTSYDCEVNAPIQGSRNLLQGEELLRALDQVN

CC(C)(C)c1ccccc1O
inactive: all assays above

N#Cc1cccnc1
inactive: all assays above

COc1ccccc1N
inactive: all assays above

Clc1cccc(Cl)c1
inactive: all assays above

Clc1cccc(Cl)c1Cl
not listed: [16]
inactive: all other assays above

CC(C)O.CC(C)O.OCCN(CCO)CCO.OCCN(CCO)CCO.[Ti]
inactive: all assays above

CCCCCCCCCCCCc1cccc(S(=O)(=O)O)c1
active: [2] 25.6 µM | [9] 59.4 µM | [10] 16.5 µM | [11] 37.9 µM | [18] 76.1 µM
inactive: all other assays above

O=C(O)C1(c2ccc3c(c2)OC[C@H](Cc2ccc(-c4ccccc4)cc2)[C@H]3O)CCCC1
active: CYP3A5 (gene 1577) 77 µM | [1] 83.9 µM | [4] 80.1 µM | [5] 75.6 µM | [9] 78.2 µM | [10] 82.3 µM | [12] 15.8 µM | [13] 64.4 µM | [14] 50 µM | [15] 78.4 µM
inactive: all other assays above

Oc1cc(Cl)c(Cl)cc1Cl
active: [18] 50 µM
not listed: [8]
inactive: all other assays above

Cc1cc(C)cc(C)c1
inactive: all assays above

O=C(N[C@H]1CN2CCC1CC2)c1ccc2c(c1)OCCO2
active: [7] 0.112 µM | [16] 12.2 µM
inactive: all other assays above

CN(C)C(=S)S
not listed: [2] | [3]
inactive: all other assays above

OCCN(CCO)CCO
inactive: all assays above

Oc1c(Cl)cc(Cl)cc1Cl
not listed: CYP3A5 (gene 1577) | [2] | [3] | HGF (gene 3082)
inactive: all other assays above
